# Bioassay records as filed in PubChem.
# Rab9 promoter act = qHTS Assay for Rab9 Promoter Activators; Huh7 Rab9 promoter-luciferase reporter, luminescence, 24 h; Potency, µM (doses to about 9.22 µM), inactives show at the highest dose activation, negative = inhibition, usual class: activators; 320,000 compounds, 2.8% hits; also: % of control where 0% means no effect; nearly all actives have a fitted effect of over 60% in size
#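 Huh7 cells stably carrying Rab9 promoter–luciferase reporter, plated 1500 cells/well, compound added after 2 h and incubated 24 h at 37 °C; luciferase luminescence then read after 10 min with detection reagent.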
# ELG1 genotoxic = qHTS screen for small molecules that induce genotoxicity in human embryonic kidney (HEK293T) cells expressing luciferase-tagged ELG1. HEK293T ELG1-luciferase reporter, luminescence, 16 h. Potency, µM (titrated, usually from 46 µM), inactives show at the top dose activity change, positive = activation, hits mostly activators. 330,000 compounds, 1.3% hits. AID 504466, 2011; also: % of control where 0% means no effect; nearly all actives have a fitted effect of over 60% in size
#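 HEK293T cells expressing luciferase-tagged ELG1 were treated with compound or DMSO for 16 hr at 37°C. Luciferase activity was then read after 30 min with ONE-Glo at room temperature; rising signal flags genetic stress.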
# FLuc modulator = qHTS profiling assay for firefly luciferase inhibitor/activator using purifed enzyme and Km concentrations of substrates (counterscreen for miR-21 project) | Luciferin 4-monooxygenase (Photinus pyralis), P08659 | purified FLuc, Km substrates, luminescence inhibition | Potency, µM (series often up to 57.5 µM), for the others: at the highest dose activity change, negative = inhibition, usual class: inhibitors | 360,000 compounds, 6.9% hits | AID 588342, 2011;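 also: plate controls were vehicle for no effect and reference inhibitor for full effect; nearly all actives have a fitted effect of over 55% in size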
# Target sequence (P08659 whole entry, looked up): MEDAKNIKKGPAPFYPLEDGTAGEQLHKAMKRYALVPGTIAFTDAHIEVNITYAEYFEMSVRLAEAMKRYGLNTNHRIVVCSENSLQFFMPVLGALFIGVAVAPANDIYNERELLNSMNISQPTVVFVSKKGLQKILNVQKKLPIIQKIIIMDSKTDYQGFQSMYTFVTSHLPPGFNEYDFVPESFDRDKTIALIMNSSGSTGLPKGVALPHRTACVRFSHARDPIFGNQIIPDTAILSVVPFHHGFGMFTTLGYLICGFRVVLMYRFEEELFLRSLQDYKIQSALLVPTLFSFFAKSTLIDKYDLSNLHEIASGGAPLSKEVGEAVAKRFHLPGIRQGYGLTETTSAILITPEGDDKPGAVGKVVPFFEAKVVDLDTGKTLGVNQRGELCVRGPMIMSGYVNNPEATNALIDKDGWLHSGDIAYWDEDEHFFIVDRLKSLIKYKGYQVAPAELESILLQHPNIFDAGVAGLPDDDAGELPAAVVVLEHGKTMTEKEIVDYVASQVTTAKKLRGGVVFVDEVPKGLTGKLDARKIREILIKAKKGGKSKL
#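 Biochemical qHTS of compounds, final roughly 60 µM downward over six points, against 10 nM purified firefly luciferase using Km concentrations of substrates (10 uM D-luciferin, 10 uM ATP) in Tris acetate pH 7.5 buffer; luminescence output.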
# SMN2 splice up = qHTS Assay for Enhancers of SMN2 Splice Variant Expression; HEK293 SMN2-luciferase splicing reporter, luminescence, 30-36 h; Potency, µM (top dose mostly 46.1 µM), for the others: top-dose activity change, positive = activation, most hits filed as activators; 210,000 compounds, 2.8% hits; AID 1458, 2008; also: % of control where 0% means no effect; nearly all actives have a fitted effect of over 55% in size
#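 qHTS luciferase splicing reporter: luminescence rises when SMN2 exon 7 is included in transfected HEK293 cells. Compound exposure lasted 30-36 h at 37C, with 4.5 mM final sodium butyrate as control, followed by a ONE-Glo read.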
# NPC1 prom act = qHTS Assay for NPC1 Promoter Activators; 320,000 compounds, 2.4% hits; Huh7 NPC1 promoter luciferase reporter, 24 h; Potency, µM (highest dose often 9.22 µM), inactives show at the highest dose activation, actives largely listed as activators; AID 485313, 2010; also: % of control where 0% means no effect; nearly all actives have a fitted effect of over 60% in size
#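 In 1536-well qHTS, Huh7 cells harboring an NPC1 promoter–luciferase construct received compound for 24 h; activation was quantified by luminescence following luciferase reagent addition.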
# Luc counter = Counterscreen for Luciferase (Kinase-Glo TM) Inhibition. Luciferin 4-monooxygenase (Photuris pensylvanica), Q27757. Kinase-Glo luciferase, ATP luminescence, 8 min. Potency, µM (titrated, usually from 38.3 µM), inactives show at the top dose activity change, negative = inhibition, actives largely listed as inhibitors. 200,000 compounds, 0.28% hits; also: % is scaled to controls: 0 for no effect and ±100 for the full control effect; nearly all actives have a fitted effect of over 60% in size
#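 Light output from Kinase-Glo luciferase with luciferin and 10 uM ATP in 50 mM imidazole pH 7.2, KCl, MgCl2, Tween 20, BSA; compound pin-delivered, 8-min ambient incubation, then luminescence read.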
# Active calls of the source: *; ? = inconclusive; . = no result shown; [ ] = remark or other dose. Hits are enriched below; roughly 7.3% of the tested compounds scored in any of these assays. Calls follow the shape of the dose curve; as a rule, active = well fitted curve in the direction sought with a large enough effect; inconclusive = small, poorly fitted or top-dose-only effect, or another doubt; inactive = no such curve, though single readings can be large; an effect the other way counts as inactive or inconclusive. Potency is read from the fitted curve at half-maximal effect.
SMILES,Rab9 promoter act,ELG1 genotoxic,FLuc modulator,SMN2 splice up,NPC1 prom act,Luc counter
O=C(/C=C/c1cccs1)Nc1scc(-c2ccccc2)c1C(=O)O,1.1µM*,?,3.8µM*,11µM*,1.4µM*,-12%
CN=c1scc(-c2ccccc2F)n1/N=C(\C)c1cccnc1,1.8µM*,?,7.6µM*,11µM*,1.4µM*,-3%
O=c1c(-c2nc3ccccc3s2)cccn1Cc1ccccc1,2.2µM*,7.3µM*,2.7µM*,?,1.8µM*,-5%
O=C(Nc1ccc(F)cc1)Nc1cccnc1Cl,?,4%,17µM*,.,23%,.
Cc1onc(-c2ccccc2Cl)c1C(=O)N[C@H]1C(=O)N2[C@H]1SC(C)(C)[C@H]2C(=O)O,.,.,.,-10%[20.6 µM],.,0%[17.1 µM]
N/C(Cc1cccc2ccccc12)=N\O,15%,-4%,-1%,.,-3%,.
O=C(Nc1ccccc1)C1C2CCCCC21 (stereo not drawn),16%,8%,?,.,7%,.
O=C(Nc1ccccc1)Nc1cccc2nsnc12,3.2µM*,?,7.6µM*,11µM*,4.5µM*,?
Cc1ccc(NC(=O)C2C3/C=C\CCCCC32)cc1 (stereo not drawn),3.5µM*,15%,?,?,?,0%
COc1ccccc1N1CCN(C(=O)c2noc(C)c2[N+](=O)[O-])CC1,1%,-4%,-1%,.,-3%,.
Cc1ccc(C2=NC(c3ccccc3)=Nc3ccc(Cl)cc3N2)cc1,.,.,11µM*,-5%,.,.
COc1ccc(/C(O)=C2/C(=O)C(=O)N(CCN(C)C)C2c2ccccn2)cc1OC (stereo not drawn),0%,6%,0%,18%,5%,-5%
Cc1cc(N/C=C\c2nnnn2-c2ccccc2)no1,2%,13%,?,30%,11%,-2%
CCOC(=O)c1c(-c2ccccc2)csc1NC(=O)CSc1nc(C)cc(C)n1,-10%,1%,5%,-67%,-3%,1%
COc1cccc(NC(=O)C(=O)NCCCN2CCCC2=O)c1,28%,?,19µM*,.,?,.
CCCc1cc2c(=O)c(-c3nc4ccccc4s3)c(COCC(=O)O)oc2cc1O,?,6%,9.5µM*,51%,2%,-2%
CCOc1ccc(C=Nc2cccc3ncccc23)cc1,2%,0%,21µM*,-2%,-1%,-1%
O=C(Nc1ccc(SC(F)F)cc1)C12CCC(CC1)C2,30%,6%,11µM*,16%,28%,-1%
Cn1cc(Cl)c(/C(N)=N/OC(=O)c2ccccc2C(F)(F)F)n1,4.5µM*,21µM*,12µM*,.,3.5µM*,.
CCc1ccc(N2C(=O)C3C4C=CC(CC4)C3C2=O)cc1 (stereo not drawn),19%,9%,4.3µM*,.,3%,.
N#CC(C#N)=c1ccc2c(c1)N1C3=C(CCCC3)CC3CCCCC31N=2 (stereo not drawn),1%,-8%,12µM*,-108%,-5%,?
COc1cc(-n2c(-c3ccccc3)n[nH]c2=S)c(OC)cc1Cl,1%,0%,-14%,-1%,2%,1%
CN1CCN(C(=O)c2ccccc2NC(=O)c2sc3ccccc3c2Cl)CC1,13%,2%,?,.,1%,.
O=C1CC(C(=O)Nc2ccccc2)S/C(=N\N=C\c2ccco2)N1 (stereo not drawn),-3%,6%,0%,-7%,1%,1%
COc1ccc(/C=C/c2ccncc2)c2ccccc12,.,.,-6%,3%,.,3%
COc1ccccc1C(=O)Nc1ccc2c(c1)nc(CCNC(C)=O)n2C,?,?,15µM*,?,?,-3%
CS(=O)(=O)NCc1ccc(C(=O)NCCOc2ccccc2)cc1,3.5µM*,?,19µM*,11µM*,4µM*,4%
COc1ccc(Cc2nnc(SCC(=O)Nc3ccc(C)cc3)n(N)c2=O)cc1,-1%,2%,-12%,.,0%,.
